“And” between values parts separate entries of the source, which are not always exact repeats. Equal entries are not always repeated. The campaign covered roughly 5,500 compounds. About 2,000 (36%) were called active. Not shown: some 18% with an inconclusive outcome. Rule as the data show it: active = normalized growth mostly below about 0.91 (no sharp cut-off); inconclusive = no clear call, values can overlap the other calls; inactive = mostly above about 0.92. The list shows a part of the results.
Experiment: chemical genetic growth profiling, strain panel (AID 1159580);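 also: tested at 20 µM; growth read once vehicle control cultures reached saturation at 30 °C; 1 = growth at the plate median or of vehicle wells; lower values mean less growth of the strain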
Conditions: S. cerevisiae deletion strains, growth OD

Measured: normalized growth

CN(C)CCC(c1ccc(Br)cc1)c1ccccn1 (centres undefined)
inactive: locus YAL013W, strain DEP1, stronger effect = lower value 0.982 and 1 | locus YAL021C, strain ccr4, stronger effect = lower value 0.958 | locus YAL026C, strain drs2, stronger effect = lower value 0.996 | locus YAL030W, strain snc1, stronger effect = lower value 0.975 | locus YAL040C, strain CLN3, stronger effect = lower value 1.11 | locus YBL061C, strain skt5, stronger effect = lower value 0.991 | locus YBR009C, strain hhf1, stronger effect = lower value 0.999 | locus YBR021W, strain FUR4, stronger effect = lower value 0.975 | locus YBR023C, strain chs3, stronger effect = lower value 0.993 | locus YBR171W, strain sec66, stronger effect = lower value 0.974 | locus YBR229C, strain ROT2, stronger effect = lower value 0.978 | locus YBR231C, strain swc5, stronger effect = lower value 0.983 | locus YBR279W, strain paf1, stronger effect = lower value 0.976 | locus YCL011C, strain gbp2, stronger effect = lower value 0.97 | locus YCL016C, strain dcc1, stronger effect = lower value 0.979 | locus YCL029C, strain bik1, stronger effect = lower value 0.979 | locus YCL061C, strain MRC1 (second series), stronger effect = lower value 1 | locus YCL069W, strain vba3, stronger effect = lower value 0.985 | locus YCR088W, strain abp1, stronger effect = lower value 0.983 | locus YDL005C, strain med2, stronger effect = lower value 0.975 | locus YDL035C, strain GPR1, stronger effect = lower value 0.991 | locus YDL040C, strain nat1, stronger effect = lower value 0.967 | locus YDL074C, strain BRE1, stronger effect = lower value 0.952 | locus YDL101C, strain DUN1, stronger effect = lower value 0.984 | locus YDL134C, strain PPH21, stronger effect = lower value 0.983 | locus YDL185W, strain tfp1, stronger effect = lower value 0.998 | locus YDL192W, strain arf1, stronger effect = lower value 0.997 | locus YDR001C, strain nth1, stronger effect = lower value 0.974 | locus YDR069C, strain doa4, stronger effect = lower value 0.929 | locus YDR101C, strain arx1, stronger effect = lower value 0.967 | locus YDR137W, strain rgp1, stronger effect = lower value 1.01 | locus YDR150W, strain NUM1, stronger effect = lower value 0.997 and 1.01 | locus YDR159W, strain sac3, stronger effect = lower value 0.962 | locus YDR162C, strain NBP2, stronger effect = lower value 0.991 | locus YDR195W, strain ref2 0.96 | locus YDR297W, strain sur2, stronger effect = lower value 0.973 | locus YDR318W, strain mcm21, stronger effect = lower value 0.985 | locus YDR334W, strain swr1, stronger effect = lower value 0.956 | locus YDR335W, strain msn5, stronger effect = lower value 0.992 | locus YDR388W, stronger effect = lower value 0.99 | locus YDR392W, strain spt3, stronger effect = lower value 0.997 | locus YDR502C, strain sam2, stronger effect = lower value 0.984 | locus YEL003W, strain gim4, stronger effect = lower value 0.969 | locus YEL037C, strain rad23, stronger effect = lower value 0.981 | locus YEL061C, strain CIN8 (second series), stronger effect = lower value 0.989 | locus YEL061C, strain CIN8, stronger effect = lower value 0.994 | locus YER002W, strain NOP16, stronger effect = lower value 1.01 | locus YER015W, strain faa2, stronger effect = lower value 0.992 | locus YER016W, strain bim1, stronger effect = lower value 0.935 | locus YER110C, stronger effect = lower value 0.985 | locus YER111C, strain swi4, stronger effect = lower value 0.977 | locus YER155C, strain BEM2 (second series), stronger effect = lower value 1 | locus YER155C, strain BEM2, stronger effect = lower value 0.959 | locus YER167W, strain BCK2, stronger effect = lower value 0.992 | locus YFR010W, strain ubp6, stronger effect = lower value 0.986 | locus YGL078C, strain dbp3, stronger effect = lower value 0.987 | locus YGL086W, strain mad1, stronger effect = lower value 1 | locus YGL167C, strain pmr1, stronger effect = lower value 0.988 | locus YGL173C, strain kem1, stronger effect = lower value 0.975 | locus YGL227W, strain vid30, stronger effect = lower value 0.985 | locus YGL240W, strain doc1, stronger effect = lower value 0.995 | locus YGL248W, strain PDE1, stronger effect = lower value 0.974 | locus YGL253W, strain hxk2, stronger effect = lower value 0.991 | locus YGR078C, strain PAC10, stronger effect = lower value 0.992 and 1.01 | locus YGR135W, strain pre9, stronger effect = lower value 0.977 | locus YGR229C, strain SMI1, stronger effect = lower value 0.987 | locus YGR252W, strain gcn5, stronger effect = lower value 1.04 | locus YHR013C, strain ard1, stronger effect = lower value 0.956 | locus YHR027C, strain rpn1, stronger effect = lower value 0.952 | locus YHR030C, strain SLT2, stronger effect = lower value 0.992 and 0.989 | locus YHR079C, strain IRE1 (second series), stronger effect = lower value 0.99 | locus YHR079C, strain IRE1, stronger effect = lower value 0.99 | locus YHR094C, strain hxt1, stronger effect = lower value 0.994 | locus YHR129C, strain ARP1, stronger effect = lower value 0.986 | locus YHR142W, strain chs7, stronger effect = lower value 0.995 | locus YHR200W, strain rpn10, stronger effect = lower value 0.984 | locus YIL066C, strain RNR3, stronger effect = lower value 0.989 | locus YIL073C, strain SPO22, stronger effect = lower value 1.04 | locus YIL125W, strain kgd1, stronger effect = lower value 0.998 | locus YIR030C, strain dcg1, stronger effect = lower value 0.985 | locus YJL092W, strain hpr5, stronger effect = lower value 0.967 | locus YJL095W, strain BCK1 (second series), stronger effect = lower value 0.972 | locus YJL095W, strain BCK1, stronger effect = lower value 0.966 and 0.986 | locus YJL115W, strain asf1, stronger effect = lower value 0.941 | locus YJL129C, strain trk1, stronger effect = lower value 0.952 | locus YJL134W, strain LCB3, stronger effect = lower value 0.989 | locus YJL154C, strain vps35, stronger effect = lower value 0.955 | locus YJL164C, strain tpk1, stronger effect = lower value 0.991 | locus YJL166W, strain qcr8, stronger effect = lower value 0.973 | locus YJL168C, strain set2, stronger effect = lower value 0.993 | locus YJL187C, strain SWE1 (second series), stronger effect = lower value 0.978 | locus YJR043C, strain POL32, stronger effect = lower value 0.983 | locus YJR066W, strain TOR1, stronger effect = lower value 0.967 | locus YJR075W, strain HOC1, stronger effect = lower value 0.975 and 1.03
